PubChem BioAssay AID2057 (The Scripps Research Institute Molecular Screening Center, 2009)
Among all 320,000 compounds or so, about 2,100 (0.66%) were called active.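 How the source made its calls: active means inhibition above the mean inhibition of all tested compounds plus 3 SD, set per campaign (cut at about 40% in these data); inactive means the rest.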 The entries come from a sample that favours actives as a whole.

What follows are compounds tested against Induced myeloid leukemia cell differentiation protein Mcl-1 (Homo sapiens) (UniProt Q07820) (assay: inhibitors of MCL1 binding to BIM-BH3, primary screen, biochemical, fluorescence polarization (AID 2057;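 further: 0% = DMSO wells and 100% = unlabeled Bim-BH3 peptide control; higher means more loss of mP so more displacement of Bim peptide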)). Conditions: GST-MCL1 / FITC-Bim-BH3 fluorescence polarization; at 10.9 µM; stronger effect = higher value.
Induced myeloid leukemia cell differentiation protein Mcl-1 (Homo sapiens), sequence (Q07820 whole entry, looked up): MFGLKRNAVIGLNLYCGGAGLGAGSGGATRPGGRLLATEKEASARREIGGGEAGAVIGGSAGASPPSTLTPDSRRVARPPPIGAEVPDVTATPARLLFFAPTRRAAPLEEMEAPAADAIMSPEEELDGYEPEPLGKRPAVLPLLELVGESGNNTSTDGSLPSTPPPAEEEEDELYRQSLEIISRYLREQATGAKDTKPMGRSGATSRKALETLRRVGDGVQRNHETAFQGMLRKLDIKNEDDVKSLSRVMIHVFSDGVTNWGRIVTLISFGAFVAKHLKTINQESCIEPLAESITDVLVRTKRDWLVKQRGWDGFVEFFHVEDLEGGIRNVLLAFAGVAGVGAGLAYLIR

Row | SMILES | inhibition
1 | Oc1ccc(C2Nc3cccc4cccc(c34)N2)cc1 | 26.6% (inactive)
2 | C/C(=N\NC(=O)c1ccoc1C)c1ccccc1O | 4.86% (inactive)
3 | Oc1[nH]c2ccc(Br)cc2c1N=Nc1nn[nH]n1 | 6.9% (inactive)
4 | N#CC1=C(N)C(C#N)(C#N)[C@H](c2ccsc2)[C@H]2COCC=C12 | 32.7% (inactive)
5 | Nc1cc(N2CCCCCC2)c2nonc2c1[N+](=O)[O-] | 48% (active)
6 | CCN1CC=C2C(C#N)=C(N)C(C#N)(C#N)[C@H](c3ccoc3)[C@H]2C1 | 171% (active)
7 | O=C(O)C1C2CC2CN1C(=O)c1ccc(Cl)cc1Cl (configuration not stated) | 0.95% (inactive)
8 | Cc1[nH]c2ccccc2c1C(=O)CN1CCCC(C)C1 (configuration not stated) | -7.18% (inactive)
9 | CC(C)(C)OC(=O)NCCCC1=CC2=CC(=O)C(C)(OC(=O)c3ccco3)C(=O)C2=CO1 (configuration not stated) | 81.6% (active)
10 | CCCCNc1nc2ccccc2nc1NS(=O)(=O)c1cccs1 | 2.76% (inactive)
11 | CC(CC(=O)N1CCN(c2ccccc2)CC1)S(=O)(=O)c1ccc2c(c1)NC(=O)CS2 (configuration not stated) | -2.69% (inactive)
12 | COc1ccc(Cl)cc1C(=O)OCC(=O)NCc1cccs1 | -2.56% (inactive)
13 | Cc1cc(C)nc(-n2ncc3c2CC(c2ccc(C(C)C)cc2)CC3=O)n1 (configuration not stated) | 2.19% (inactive)
14 | CCOC(=O)c1cc(C#N)c(N2CCCCC2)nc1-c1ccccc1 | 2.02% (inactive)
15 | Cc1[nH]c2ccccc2c1CCN(Cc1cccs1)C(=S)NC(C)(C)C | 7.74% (inactive)
16 | Cc1ccc(OS(=O)(=O)c2ccc(-c3csc(C)n3)s2)c(C)c1 | 2.53% (inactive)
17 | COc1ccccc1C(=O)N/C(=C/c1ccco1)C(=O)Nc1ccc(C(=O)O)cc1 | 12.1% (inactive)
18 | Cc1c(CC(=O)N2CCN(C(=O)C3COc4ccccc4O3)CC2)c(=O)oc2c(O)c(O)ccc12 (configuration not stated) | 57.5% (active)
19 | N/C(=N\OC(=O)CCc1ccccc1)c1cccnc1 | 4.17% (inactive)
20 | c1ccc(CSc2nnc(-c3ccco3)c(-c3ccco3)n2)cc1 | 82.3% (active)
21 | COC(=O)c1ccc2c(c1)S(=O)(=O)NC(=NCCCN1CCOCC1)S2 | -0.08% (inactive)

Row | SMILES | inhibition
22 | Cc1nn(C)c(Oc2ccccc2)c1CCNS(=O)(=O)c1ccc(F)cc1 | 2.92% (inactive)
23 | COc1ccc2ccccc2c1CNCc1ccccn1 | 4.21% (inactive)
24 | CCSc1nc2sc3c(c2c(=O)[nH]1)CC(C)(C)OC3 | 7.1% (inactive)
25 | CNC(=O)c1cccc2nc3ccccc3nc12 | 2.56% (inactive)
26 | COc1ccc(-c2nc(CS(=O)CC(=O)NCc3ccccn3)c(C)o2)cc1 (configuration not stated) | 111% (active)
27 | Cc1c(C)c(C)c(S(=O)(=O)N2CCC3(CC2)OCCO3)c(C)c1C | 6.11% (inactive)
28 | CN(C(=O)COC(=O)c1cc(=O)[nH]c2ccccc12)C1CCCCC1 | 1.49% (inactive)
29 | Fc1cccc(Cl)c1CSc1ccc(-c2ccco2)nn1 | 17.6% (inactive)
30 | O=C(C1=C(O)C(=O)N(Cc2ccccc2)C1c1cccnc1)c1ccco1 (configuration not stated) | 2.72% (inactive)
31 | COc1cccc(C2Nc3cccc4cccc(c34)N2)c1 | 22.2% (inactive)
32 | COc1ccc(NC(=O)CN(C)C(=O)c2cc(-c3ccc(C)o3)nc3ccccc23)cc1 | 4.98% (inactive)
33 | COc1ccc(C2C3=C(CCCC3=O)N(CC(=O)O)C3=C2C(=O)CCC3)cc1 | 8.95% (inactive)
34 | COC(=O)N/N=C/c1c[n+]([O-])c2ccccc2[n+]1[O-] | 5.75% (inactive)
35 | CNC(=O)N1c2ccccc2C=Cc2ccccc21 | -1.86% (inactive)
36 | COc1ccc(C2C=C(c3ccc(Br)cc3)Nc3nc(NS(C)(=O)=O)nn32)cc1 (configuration not stated) | 175% (active)
37 | Cc1c(-c2ccccc2)nc(N)c(C#N)c1-c1cccs1 | 4.53% (inactive)
38 | CC1(C)CC(=O)C2=C(C1)NCN(CCCN1CCOCC1)C2 | -0.98% (inactive)
39 | CCCn1c(C2CCCN2c2nc(-c3ccc(OC)cc3)cs2)nc2ccccc21 (configuration not stated) | 11.8% (inactive)
40 | CC[C@]1(O)CC2CN(CCc3c([nH]c4ccccc34)[C@@](C(=O)OC)(c3cc4c(cc3OC)N(C=O)[C@H]3[C@@](O)(C(=O)OC)[C@H](OC(C)=O)[C@]5(CC)C=CCN6CC[C@]43[C@@H]65)C2)C1 (some centres not stated) | 20.2% (inactive)
41 | Cn1cccc1/C=C1\SC(=O)N(CC(=O)Nc2ccc(F)cc2)C1=O | -0.64% (inactive)
42 | CCOc1ccc2nc(N3CCCN(C(=O)Nc4ccccc4C)CC3)c(C#N)cc2c1 | 48.6% (active)

Row | SMILES | inhibition
43 | N/C(=N\S(=O)(=O)c1cc(C(F)(F)F)cc(C(F)(F)F)c1)c1cccs1 | 5.69% (inactive)
44 | COc1ccc(CCNC(=O)CSCc2ccc(Br)cc2)cc1OC | 13.2% (inactive)
45 | Cc1csc(NC(=O)CSc2nc(=O)n(CCCN(C)C)c3c2CCC3)n1 | -0.83% (inactive)
46 | CCN(CC(=O)Nc1ccccc1C(F)(F)F)C(=O)CSCc1c(C)noc1C | -5.73% (inactive)
47 | Cc1cc(C)c(/C=C2\C(=O)Nc3ccccc32)[nH]1 | 180% (active)
48 | O=C(CC1N=C2c3ccccc3N=C(SCc3ccccc3Cl)N2C1=O)NCc1ccco1 (configuration not stated) | 19.4% (inactive)
49 | C=CCn1c(=S)[nH]c2scc(-c3ccco3)c2c1=O | 67.4% (active)
50 | COc1ccc(CN2C(=O)C(C)S/C2=N/N=C/c2ccco2)cc1 (configuration not stated) | 4.92% (inactive)
51 | O=C(Cn1c(NCCO)nc2ccccc21)c1ccc(Cl)cc1Cl | -2.09% (inactive)
52 | CC1(C)NC(=O)N(CC(=O)Nc2cc(C(F)(F)F)cc(C(F)(F)F)c2)C1=O | -2.94% (inactive)
53 | CCOc1cc(C(=S)N2CCOCC2)ccc1OS(=O)(=O)c1ccc(Br)cc1 | 2.62% (inactive)
54 | COc1ccc(OCC(=O)NCCS(=O)(=O)N2CCN(c3ccc(F)cc3)CC2)cc1 | 2.8% (inactive)
55 | O=C(CCn1c(SCC(=O)c2ccccc2)nc2ccccc2c1=O)NCc1ccc(F)cc1 | 41.6% (active)
56 | O=C1N[C@@H](Cc2ccccc2)C(=O)N2[C@@H]3N(S(=O)(=O)c4ccc(F)cc4)c4ccccc4[C@]3(Br)C[C@@H]12 | 8.03% (inactive)
57 | O=C(O)c1cc(S(=O)(=O)N2CCCCCC2)c(Cl)cc1Cl | 4.06% (inactive)
58 | O=C(Cn1cnc2ccccc21)Nc1ccccc1-c1ccccc1 | 6.02% (inactive)
59 | CC(=O)N1c2ccc(S(=O)(=O)N3CCC(C(=O)NC4CCCCC4C)CC3)cc2CC1C (configuration not stated) | 2% (inactive)
60 | COc1ccc(CN2CC(C(=O)NC3CCCCC3)CC2=O)cc1 (configuration not stated) | 1.62% (inactive)
61 | CCn1c(SCc2ccccc2)nc2cc(OC)c(OC)cc2c1=O | 3.42% (inactive)
62 | O=C(c1cccnc1)N(c1cc2sc(=O)oc2c2ccccc12)S(=O)(=O)c1ccccc1 | 23.9% (inactive)
